Test results from PubChem BioAssay (NCATS).
Inconclusive results are not listed. Active and inactive are the calls of the source. Calls follow the shape of the dose curve; as a rule, active = well fitted curve in the direction sought with a large enough effect; inconclusive = small, poorly fitted or top-dose-only effect, or another doubt; inactive = no such curve, though single readings can be large; an effect the other way counts as inactive or inconclusive.

Columns and labels:
[1] = Cellular Toxicity (caspase-3) Mesangial (AID 660); conditions: mesangial cells, normalized: DMSO 0%, 100 µM tamoxifen 100%; at 91.7 µM (top of the series);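 also: combined caspase 3 and 7 activity read by Caspase-Glo luminescence; cells exposed to compound for 16 h before the caspase read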
Procedure, shortened: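 Mesangial cells, 1000/well, 5 h settle at 37 °C; compound 16 h, 37 °C; Caspase-Glo 3/7 reagent 20 min RT; luminescence. Norm.: DMSO = 0%, tamoxifen 100 uM = 100%. AC50, Hill fit.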

[2] = Cellular Toxicity (caspase-3) SK-N-SH (AID 661);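 also: 0% = DMSO basal and 100% = 10 µM staurosporine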
Procedure, shortened: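 Human neuroblastoma SK-N-SH, 1500 cells/well, 5 hr pre-incubation, then compound 16 hr, 37 °C. Caspase-Glo 3/7 reagent, 1 hr RT, luminescence. Norm. to DMSO/10 uM staurosporine; Hill-fit AC50.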

[3] = Cellular Toxicity (caspase-3) H-4-II-E (AID 663); conditions: H-4-II-E rat hepatoma, scaled: DMSO 0%, 100 µM tamoxifen 100%; at 92.2 µM (top of the series);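 also: cells exposed to compound for 16 hr before readout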
Procedure, shortened: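 Apoptosis induction is scored as increased luminescence from caspase 3/7 substrate cleavage in rat hepatoma H-4-II-E cells exposed to compound for 16 hr. Activity is scaled between DMSO and 100 uM tamoxifen.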

[4] = Cellular Toxicity (caspase-3) Hek293 (AID 664); conditions: HEK293 caspase-3 activation, DMSO = 0%, 100 µM tamoxifen = 100%; at 92.2 µM (top of the series);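 also: cells exposed to compound for 16 h at 37 °C before readout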
Procedure, shortened: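 Cells plated, 5 hr at 37 °C; compounds added; 16 hr at 37 °C; Caspase-Glo 3/7 reagent, 20 min RT; luminescence read. Activation expressed relative to DMSO and 100 uM tamoxifen, AC50 by Hill model.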

[5] = Cellular Toxicity (caspase-3) N2a (AID 665);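 also: compound exposure lasted 16 h at 37 °C before readout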
Procedure, shortened: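 N2a cells, 1500/well, 5 h settle at 37 °C; cpd 16 h, 37 °C; Caspase-Glo 3/7, 1 h RT; luminescence. Norm: DMSO = 0, 10 uM staurosporine = 100%. AC50, Hill fit.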

[6] = Cellular Toxicity (caspase-3) NIH 3T3 (AID 666);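 also: caspase signal read after 16 h compound exposure; 0% = DMSO basal and 100% = 100 µM tamoxifen stimulation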
Procedure, shortened: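 Luminescence from aminoluciferin released by caspase-3/7 cleavage of a peptide substrate served as read-out. Mouse fibroblast NIH 3T3 cells were exposed to compounds over a concentration range for 16 hours, and AC50 values came from standard Hill modelling.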

[7] = Cellular Toxicity (caspase-3) Renal Proximal Tubule (AID 667); conditions: Potency: caspase-3 activation;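 also: cells exposed to compound for 16 hours at 37 °C before detection; 0% = DMSO basal and 100% = 10 µM staurosporine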
Procedure, shortened: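 Caspase 3/7 activation measured by luminescent aminoluciferin release in primary rat proximal tubule cells after 16 hr compound exposure at 37 °C. AC50 from Hill-fitted concentration-response, scaled between DMSO and 10 uM staurosporine.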

[8] = biological target: Cytochrome P450 3A4 (Homo sapiens) (UniProt P08684); assay: qHTS Assay for Inhibitors and Substrates of Cytochrome P450 3A4 (AID 884); also: % is scaled to controls: 0 for no effect and ±100 for the full control effect; nearly all actives have a fitted effect of over 50% in size
Sequence of Cytochrome P450 3A4 (Homo sapiens) (P08684 whole entry, looked up): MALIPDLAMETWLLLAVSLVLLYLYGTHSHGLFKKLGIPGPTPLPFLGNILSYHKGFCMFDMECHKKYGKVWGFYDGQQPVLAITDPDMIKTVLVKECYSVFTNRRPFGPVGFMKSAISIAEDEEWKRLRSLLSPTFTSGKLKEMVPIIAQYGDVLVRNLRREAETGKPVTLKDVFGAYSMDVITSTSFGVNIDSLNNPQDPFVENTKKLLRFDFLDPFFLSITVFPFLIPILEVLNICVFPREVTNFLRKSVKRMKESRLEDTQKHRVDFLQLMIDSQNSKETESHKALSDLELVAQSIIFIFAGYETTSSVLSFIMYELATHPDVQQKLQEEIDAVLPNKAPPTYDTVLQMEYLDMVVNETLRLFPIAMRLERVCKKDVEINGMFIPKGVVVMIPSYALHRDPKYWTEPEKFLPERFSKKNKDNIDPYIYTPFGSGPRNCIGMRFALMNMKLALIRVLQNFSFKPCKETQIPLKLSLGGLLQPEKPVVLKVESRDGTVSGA
Procedure, shortened: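 20 nM human CYP3A4 with 25 uM Luciferin-PPXE (at KM) in 200 mM KPO4, preincubated 10 min with compound; NADPH regeneration started a 60 min RT reaction. Luciferin detected by luminescence, normalized to 57 uM ketoconazole as full inhibition.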

[9] = Cell Viability - LYMP2-001 (AID 921);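 also: 0% = DMSO only and full inhibition = tetraoctylammonium bromide control wells; nearly all actives have a fitted effect of over 70% in size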
Procedure, shortened: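 Cellular ATP loss read by luciferase luminescence after 24 h compound exposure at 37 C in complete medium. LYMP2-001 lymphoblastoid cells, 2500/well; qHTS concentration-response data fitted with Hill equation for AC50.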

[10] = MultiTox-Fluor Cytotoxicity Assay - LYMP1-001 - Dead Cells (AID 946)
Procedure, shortened: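 AC50 from Hill fit of concentration-response; data normalized to DMSO (basal) and 15 uM tetraoctylammonium bromide (100%). LYMP1-001 lymphoblastoid cells, 2500/well, 16 hr compound at 37 C; dead-cell protease fluorescence, Ex/Em 485/520.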

[11] = MultiTox-Fluor Cytotoxicity Assay - LYMP1-001 - Live Cells (AID 947);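 also: 0% = DMSO only and full inhibition = tetraoctylammonium bromide control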
[12] = Cell Viability - LYMP1-002 - Assay at 16 hr (AID 948);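 also: 0% = DMSO alone and full effect = 92 µM tetraoctylammonium bromide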
Procedure, shortened: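 ATP luminescence (CellTiter-Glo) was measured after 16 hr compound exposure at 37 C of 2500 lymphoblastoid LYMP1-002 cells per well. Concentration-response curves were fitted with the Hill equation to give AC50.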

[13] = MultiTox-Fluor Cytotoxicity Assay - LYMP1-002 - Live Cells (AID 955); also: % is scaled to controls: 0 for no effect and ±100 for the full control effect
Procedure, shortened: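 Read-out is live-cell protease activity (cell-permeant GF-AFC substrate, fluorescence Ex/Em=405/510), where a decrease indicates acute toxicity. Human lymphoblastoid cells were treated 16 hours at 37 C in a concentration series, and AC50 values came from standard Hill modelling.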

[14] = MultiTox-Fluor Cytotoxicity Assay - LYMP1-002 - Dead Cells (AID 960); also: nearly all actives have a fitted effect of over 60% in size
Procedure, shortened: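 LYMP1-002 cells 2500/well; 5 hr 37 C pre-incubation; compound 16 hr 37 C; MultiTox-Fluor reagent 60 min RT; dead-cell fluor Ex/Em 485/520. Norm. to DMSO (0%) vs 15 uM tetraoctylammonium bromide (100%); Hill AC50.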

[15] = MultiTox-Fluor Cytotoxicity Assay - LYMP1-003 - Dead Cells (AID 961); also: nearly all actives have a fitted effect of over 70% in size
Procedure, shortened: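 Human lymphoblastoid LYMP1-003 cells (2500/well) were treated with compounds for 16 hr at 37 C in complete medium. Dead-cell protease release was read by bis-AAF-R110 fluorescence (Ex/Em 485/520). AC50 came from Hill fits, normalized to DMSO and 15 uM tetraoctylammonium bromide.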

[16] = MultiTox-Fluor Cytotoxicity Assay - LYMP1-003 - Live Cells (AID 962);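 also: cells exposed to compound for 16 hours at 37 °C; 0% = DMSO only and full loss = 92 µM tetraoctylammonium bromide; cytotoxic hits lower the live-cell protease signal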
Procedure, shortened: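 qHTS, 1536-well; 2500 cells/well LYMP1-003; 5 hr 37 C settle; cpd 16 hr 37 C; MultiTox-Fluor reagent 60 min RT; live-cell protease fluor. 405/510; Hill-fit AC50; tetraoctylammonium bromide pos. ctrl.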

[17] = Cell Viability - LYMP1-003 - Assay at 24 hr (AID 963);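 also: plate controls were DMSO only for no effect and tetraoctylammonium bromide positive control for full effect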
Procedure, shortened: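 Cells seeded at 2500/well, 5 hr at 37 C; compounds added; 24 hr at 37 C; CellTiter-Glo added, 30 min room temperature; luminescence read. Decrease in ATP taken as cytotoxicity, AC50 from Hill modelling.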

[18] = Cell Viability - LYMP1-003 - Assay at 40 hr (AID 964); also: % is scaled to controls: 0 for no effect and ±100 for the full control effect; nearly all actives have a fitted effect of over 60% in size
Procedure, shortened: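 Cells were seeded at 2500 per well and incubated 5 hr at 37 C. Compounds were added across a concentration series and left 40 hr at 37 C. CellTiter-Glo was added for 30 min at room temperature before luminescence reading.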

[19] = Cell Viability - LYMP2-003 (AID 965);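 also: cells exposed to compounds for 24 h before reading; 0% = DMSO only and full effect = 92 µM tetraoctylammonium bromide; nearly all actives have a fitted effect of over 50% in size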
Procedure, shortened: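 CellTiter-Glo luminescence quantified ATP loss after 24 h compound treatment of LYMP2-003 lymphoblastoid cells at 37 C. Titration series were fitted with the standard Hill equation to give AC50.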

[20] = Cell Viability - LYMP2-004 (AID 966);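 also: plate controls were DMSO only for no effect and tetraoctylammonium bromide control for full effect; nearly all actives have a fitted effect of over 65% in size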
Procedure, shortened: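 Cells seeded 2500/well, rested 5 hr at 37 C, dosed across a concentration series, incubated 24 hr at 37 C, then CellTiter-Glo added for 30 min at room temperature and luminescence read. Hill fitting gave AC50.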

COC(=O)CS
inactive: caspase-3 activation [1] -1.25% | outcome [2] | caspase-3 activation [3] 0.405% | caspase-3 activation [4] -1.02% | outcome [5] | outcome [6] | Potency [7] | Potency [8] | Potency [9] | outcome [10] | outcome [11] | outcome [12] | outcome [13] | outcome [14] | Potency [15] | Potency [16] | Potency [17] | Potency [18] | Potency [19] | Potency [20]

O=C(O)c1cccc([N+](=O)[O-])c1
inactive: caspase-3 activation [1] -1.42% | outcome [2] | caspase-3 activation [3] -0.0521% | caspase-3 activation [4] 2.38% | outcome [5] | outcome [6] | Potency [7] | Potency [8] | Potency [9] | outcome [10] | outcome [11] | outcome [12] | outcome [13] | outcome [14] | Potency [15] | Potency [16] | Potency [17] | Potency [18] | Potency [19]

O=Cc1ccc(CO)o1
inactive: caspase-3 activation [1] -0.0811% | outcome [2] | caspase-3 activation [3] 1.58% | caspase-3 activation [4] -1.08% | outcome [5] | outcome [6] | Potency [7] | Potency [8] | Potency [9] | outcome [10] | outcome [11] | outcome [12] | outcome [13] | outcome [14] | Potency [15] | Potency [16] | Potency [17] | Potency [18] | Potency [19]

CCN(Cc1ccccc1)c1ccccc1
inactive: caspase-3 activation [1] -0.109% | outcome [2] | caspase-3 activation [3] 0.0577% | caspase-3 activation [4] -1.67% | outcome [5] | outcome [6] | Potency [7] | Potency [8] | Potency [9] | outcome [10] | outcome [11] | outcome [12] | outcome [13] | outcome [14] | Potency [15] | Potency [16] | Potency [17] | Potency [18] | Potency [19] | Potency [20]

Cc1cccc2cccnc12
inactive: caspase-3 activation [1] -0.268% | outcome [2] | caspase-3 activation [3] 0.865% | caspase-3 activation [4] -1.22% | outcome [5] | outcome [6] | Potency [7] | Potency [8] | Potency [9] | outcome [10] | outcome [11] | outcome [12] | outcome [13] | outcome [14] | Potency [15] | Potency [16] | Potency [17] | Potency [18] | Potency [19] | Potency [20]

CN(C)c1cccc(O)c1
inactive: caspase-3 activation [1] 1.93% | outcome [2] | caspase-3 activation [3] 2.04% | caspase-3 activation [4] 0.706% | outcome [5] | outcome [6] | Potency [7] | Potency [8] | Potency [9] | outcome [10] | outcome [11] | outcome [12] | outcome [13] | outcome [14] | Potency [15] | Potency [16] | Potency [17] | Potency [18] | Potency [19] | Potency [20]

O=C(O)CCSSCCC(=O)O
inactive: caspase-3 activation [1] -0.167% | outcome [2] | caspase-3 activation [3] -0.00623% | caspase-3 activation [4] -0.885% | outcome [5] | outcome [6] | Potency [7] | Potency [8] | Potency [9] | outcome [10] | outcome [11] | outcome [12] | outcome [13] | outcome [14] | Potency [15] | Potency [16] | Potency [17] | Potency [18] | Potency [19]

CCC(C)O (stereo not given)
inactive: caspase-3 activation [1] 0.681% | outcome [2] | caspase-3 activation [3] 1.46% | caspase-3 activation [4] -1.23% | outcome [5] | outcome [6] | Potency [7] | Potency [8] | Potency [9] | outcome [10] | outcome [11] | outcome [12] | outcome [13] | outcome [14] | Potency [15] | Potency [16] | Potency [17] | Potency [18] | Potency [19]

Cc1ccccc1C(=O)O
inactive: caspase-3 activation [1] -0.934% | outcome [2] | caspase-3 activation [3] -0.229% | caspase-3 activation [4] -3.25% | outcome [5] | outcome [6] | Potency [7] | Potency [8] | Potency [9] | outcome [10] | outcome [11] | outcome [12] | outcome [13] | outcome [14] | Potency [15] | Potency [16] | Potency [17] | Potency [18] | Potency [19] | Potency [20]

CNc1ccccc1
inactive: caspase-3 activation [1] 1.7% | outcome [2] | caspase-3 activation [3] 0.262% | caspase-3 activation [4] -1.03% | outcome [5] | outcome [6] | Potency [7] | Potency [8] | Potency [9] | outcome [10] | outcome [11] | outcome [12] | outcome [13] | outcome [14] | Potency [15] | Potency [16] | Potency [17] | Potency [18] | Potency [19] | Potency [20]

Cc1ccc(C)cc1
inactive: caspase-3 activation [1] -0.809% | outcome [2] | caspase-3 activation [3] 1.14% | caspase-3 activation [4] -2.53% | outcome [5] | outcome [6] | Potency [7] | Potency [8] | Potency [9] | outcome [10] | outcome [11] | outcome [12] | outcome [13] | outcome [14] | Potency [15] | Potency [16] | Potency [17] | Potency [18] | Potency [19]

CC(C)=CCC/C(C)=C/C=O
inactive: caspase-3 activation [1] 0.108% | outcome [2] | caspase-3 activation [3] 0.873% | caspase-3 activation [4] -2.02% | outcome [5] | outcome [6] | Potency [7] | Potency [8] | Potency [9] | outcome [10] | outcome [11] | outcome [12] | outcome [13] | outcome [14] | Potency [15] | Potency [16] | Potency [17] | Potency [18] | Potency [19] | Potency [20]

CCC(O)C(C)(C)C (stereo not given)
inactive: caspase-3 activation [1] 0.94% | outcome [2] | caspase-3 activation [3] -0.43% | caspase-3 activation [4] 1.79% | outcome [5] | outcome [6] | Potency [7] | Potency [8] | Potency [9] | outcome [10] | outcome [11] | outcome [12] | outcome [13] | outcome [14] | Potency [15] | Potency [16] | Potency [17] | Potency [18] | Potency [19] | Potency [20]

Nc1cc(S(=O)(=O)O)ccc1O
inactive: caspase-3 activation [1] 0.554% | outcome [2] | caspase-3 activation [3] -0.224% | caspase-3 activation [4] -0.175% | outcome [5] | outcome [6] | Potency [7] | Potency [8] | Potency [9] | outcome [10] | outcome [11] | outcome [12] | outcome [13] | outcome [14] | Potency [15] | Potency [16] | Potency [17] | Potency [18] | Potency [19] | Potency [20]
